Measured values published in the supplement of paper PMC11732987, “Enantioselective OTUD7B fragment discovery through chemoproteomics screening and high-throughput optimisation” (Communications Chemistry, 2025).

Tests used:
Test in all cases: log2 ratio of Biotin-Ahx-Ub-VS probe labelling (fragment/DMSO); higher = less target engagement (more negative = stronger competition), active = hit call of the paper (q ≤ 0.05, log2 ratio ≤ -1)
Conditions in all cases: compound concentration: 200 uM; treatment time: 3 h
[1] = target: T1, USP42 (UniProt Q9H9J4)
T1 sequence (whole entry): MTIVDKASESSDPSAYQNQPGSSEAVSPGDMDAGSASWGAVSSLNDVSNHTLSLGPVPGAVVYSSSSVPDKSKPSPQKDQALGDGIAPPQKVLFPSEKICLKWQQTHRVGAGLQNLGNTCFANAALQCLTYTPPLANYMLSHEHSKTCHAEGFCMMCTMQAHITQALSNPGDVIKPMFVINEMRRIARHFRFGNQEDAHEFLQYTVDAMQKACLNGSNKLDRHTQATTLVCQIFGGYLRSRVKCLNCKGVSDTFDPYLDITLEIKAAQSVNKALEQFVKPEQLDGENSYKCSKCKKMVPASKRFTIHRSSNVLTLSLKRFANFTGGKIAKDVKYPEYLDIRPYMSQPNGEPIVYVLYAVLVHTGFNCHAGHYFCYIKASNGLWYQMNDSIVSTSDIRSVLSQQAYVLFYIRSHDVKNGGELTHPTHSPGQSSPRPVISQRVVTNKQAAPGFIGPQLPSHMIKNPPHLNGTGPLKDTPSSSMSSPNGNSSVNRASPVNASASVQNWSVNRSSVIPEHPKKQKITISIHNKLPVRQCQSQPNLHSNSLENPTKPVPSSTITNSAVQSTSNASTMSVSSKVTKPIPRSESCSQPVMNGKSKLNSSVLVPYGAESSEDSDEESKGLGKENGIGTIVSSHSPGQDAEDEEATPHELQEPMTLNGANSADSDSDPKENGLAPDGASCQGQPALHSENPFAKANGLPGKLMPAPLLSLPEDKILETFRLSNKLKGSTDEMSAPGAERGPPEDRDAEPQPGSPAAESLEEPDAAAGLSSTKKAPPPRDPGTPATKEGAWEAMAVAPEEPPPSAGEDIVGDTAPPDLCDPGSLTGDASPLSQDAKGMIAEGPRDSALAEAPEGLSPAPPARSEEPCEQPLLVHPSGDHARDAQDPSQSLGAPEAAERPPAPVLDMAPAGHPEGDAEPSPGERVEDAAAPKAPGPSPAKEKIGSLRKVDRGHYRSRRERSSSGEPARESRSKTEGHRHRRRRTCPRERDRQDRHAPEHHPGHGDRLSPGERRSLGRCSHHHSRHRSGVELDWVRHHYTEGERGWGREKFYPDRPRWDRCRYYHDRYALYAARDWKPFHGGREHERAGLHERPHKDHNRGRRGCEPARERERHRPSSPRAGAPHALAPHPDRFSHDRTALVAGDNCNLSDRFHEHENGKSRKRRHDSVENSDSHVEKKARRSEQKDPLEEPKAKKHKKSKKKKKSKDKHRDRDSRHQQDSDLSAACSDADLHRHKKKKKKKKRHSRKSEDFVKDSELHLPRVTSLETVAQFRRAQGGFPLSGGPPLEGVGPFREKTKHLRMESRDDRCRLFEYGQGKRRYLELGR
Summary of the method: (§1)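 Fragment (200 µM) or vehicle was incubated for 3 h with triplicate HEK293T lysate samples of 495 µg, which were then treated with Biotin-Ahx-Ub-VS at 0.5 µM final for 1 h. Labelled DUBs were enriched on NeutrAvidin, digested with LysC and trypsin, and analysed by diaPASEF LC-MS/MS. Values are average log2 fragment/vehicle ratios from an unpaired t-test on global-median-normalised Spectronaut label-free quantities, using proteins with ≥2 unique peptides.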

[2] = target: USP46 (UniProt P62068)
Summary of the method: as §1

[3] = target: T2, USP47 (UniProt Q96K76)
T2 sequence (whole entry): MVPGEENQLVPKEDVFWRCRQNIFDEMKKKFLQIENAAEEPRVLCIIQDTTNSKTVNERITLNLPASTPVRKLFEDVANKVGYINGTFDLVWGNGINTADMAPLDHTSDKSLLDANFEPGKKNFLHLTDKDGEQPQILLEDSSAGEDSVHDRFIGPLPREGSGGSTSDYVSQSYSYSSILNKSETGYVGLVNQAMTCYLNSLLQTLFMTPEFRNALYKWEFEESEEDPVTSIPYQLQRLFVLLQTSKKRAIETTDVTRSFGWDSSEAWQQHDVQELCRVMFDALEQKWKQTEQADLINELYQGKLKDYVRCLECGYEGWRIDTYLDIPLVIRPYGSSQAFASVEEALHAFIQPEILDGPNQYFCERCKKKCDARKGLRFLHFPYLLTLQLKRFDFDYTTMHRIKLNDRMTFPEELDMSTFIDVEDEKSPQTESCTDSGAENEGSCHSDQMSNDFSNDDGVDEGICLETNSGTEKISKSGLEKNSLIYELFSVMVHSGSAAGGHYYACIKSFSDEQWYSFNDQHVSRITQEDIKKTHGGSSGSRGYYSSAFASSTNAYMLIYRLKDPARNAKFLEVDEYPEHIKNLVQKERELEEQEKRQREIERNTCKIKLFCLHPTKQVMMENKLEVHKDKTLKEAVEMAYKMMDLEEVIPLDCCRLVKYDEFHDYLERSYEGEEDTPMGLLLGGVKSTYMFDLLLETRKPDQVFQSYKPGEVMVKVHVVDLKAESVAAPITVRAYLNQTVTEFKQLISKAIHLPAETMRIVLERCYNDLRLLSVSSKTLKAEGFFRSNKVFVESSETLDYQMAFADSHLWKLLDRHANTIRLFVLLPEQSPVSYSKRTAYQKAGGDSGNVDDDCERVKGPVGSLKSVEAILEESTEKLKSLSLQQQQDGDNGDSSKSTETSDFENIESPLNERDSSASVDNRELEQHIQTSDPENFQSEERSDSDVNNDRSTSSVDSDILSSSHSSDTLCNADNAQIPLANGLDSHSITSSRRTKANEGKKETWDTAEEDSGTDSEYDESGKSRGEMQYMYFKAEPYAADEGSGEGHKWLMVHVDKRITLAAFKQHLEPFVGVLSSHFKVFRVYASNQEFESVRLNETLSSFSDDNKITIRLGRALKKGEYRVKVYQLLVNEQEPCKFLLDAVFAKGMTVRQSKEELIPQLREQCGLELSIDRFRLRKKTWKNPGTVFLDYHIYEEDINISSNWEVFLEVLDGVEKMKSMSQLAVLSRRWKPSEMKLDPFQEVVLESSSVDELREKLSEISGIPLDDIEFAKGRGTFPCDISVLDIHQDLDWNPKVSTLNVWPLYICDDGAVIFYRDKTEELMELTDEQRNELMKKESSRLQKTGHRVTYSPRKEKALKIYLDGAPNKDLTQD
Summary of the method: as §1

[4] = target: T3, USP48 (UniProt Q86UV5)
T3 sequence (whole entry): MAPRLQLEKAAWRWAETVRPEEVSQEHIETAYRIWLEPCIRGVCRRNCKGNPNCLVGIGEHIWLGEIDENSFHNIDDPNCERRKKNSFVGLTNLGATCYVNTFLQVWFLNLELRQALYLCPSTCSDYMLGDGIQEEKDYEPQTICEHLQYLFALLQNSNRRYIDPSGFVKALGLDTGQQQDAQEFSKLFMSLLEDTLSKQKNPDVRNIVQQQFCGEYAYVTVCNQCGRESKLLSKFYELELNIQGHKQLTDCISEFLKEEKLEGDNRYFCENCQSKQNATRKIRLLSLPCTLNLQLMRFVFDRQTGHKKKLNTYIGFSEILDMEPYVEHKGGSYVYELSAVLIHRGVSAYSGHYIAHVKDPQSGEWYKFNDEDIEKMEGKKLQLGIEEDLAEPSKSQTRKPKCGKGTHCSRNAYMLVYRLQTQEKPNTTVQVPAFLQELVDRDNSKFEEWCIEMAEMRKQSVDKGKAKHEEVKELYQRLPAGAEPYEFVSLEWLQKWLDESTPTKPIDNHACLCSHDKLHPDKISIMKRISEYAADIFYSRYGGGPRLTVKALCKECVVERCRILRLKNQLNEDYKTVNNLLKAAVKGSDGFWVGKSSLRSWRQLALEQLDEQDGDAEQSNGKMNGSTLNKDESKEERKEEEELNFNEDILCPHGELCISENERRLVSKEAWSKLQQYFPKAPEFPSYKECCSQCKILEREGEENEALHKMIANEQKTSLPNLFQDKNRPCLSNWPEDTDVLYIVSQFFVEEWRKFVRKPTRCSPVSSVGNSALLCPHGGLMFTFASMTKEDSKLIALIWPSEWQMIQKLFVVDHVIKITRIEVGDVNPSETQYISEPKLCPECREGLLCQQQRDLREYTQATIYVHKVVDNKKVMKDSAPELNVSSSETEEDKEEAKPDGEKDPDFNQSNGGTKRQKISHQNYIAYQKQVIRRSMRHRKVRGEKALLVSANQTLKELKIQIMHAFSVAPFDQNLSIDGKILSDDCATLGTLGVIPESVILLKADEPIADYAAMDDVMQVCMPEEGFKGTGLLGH
Summary of the method: as §1

[5] = target: T4, USP5 (UniProt P45974)
T4 sequence (whole entry): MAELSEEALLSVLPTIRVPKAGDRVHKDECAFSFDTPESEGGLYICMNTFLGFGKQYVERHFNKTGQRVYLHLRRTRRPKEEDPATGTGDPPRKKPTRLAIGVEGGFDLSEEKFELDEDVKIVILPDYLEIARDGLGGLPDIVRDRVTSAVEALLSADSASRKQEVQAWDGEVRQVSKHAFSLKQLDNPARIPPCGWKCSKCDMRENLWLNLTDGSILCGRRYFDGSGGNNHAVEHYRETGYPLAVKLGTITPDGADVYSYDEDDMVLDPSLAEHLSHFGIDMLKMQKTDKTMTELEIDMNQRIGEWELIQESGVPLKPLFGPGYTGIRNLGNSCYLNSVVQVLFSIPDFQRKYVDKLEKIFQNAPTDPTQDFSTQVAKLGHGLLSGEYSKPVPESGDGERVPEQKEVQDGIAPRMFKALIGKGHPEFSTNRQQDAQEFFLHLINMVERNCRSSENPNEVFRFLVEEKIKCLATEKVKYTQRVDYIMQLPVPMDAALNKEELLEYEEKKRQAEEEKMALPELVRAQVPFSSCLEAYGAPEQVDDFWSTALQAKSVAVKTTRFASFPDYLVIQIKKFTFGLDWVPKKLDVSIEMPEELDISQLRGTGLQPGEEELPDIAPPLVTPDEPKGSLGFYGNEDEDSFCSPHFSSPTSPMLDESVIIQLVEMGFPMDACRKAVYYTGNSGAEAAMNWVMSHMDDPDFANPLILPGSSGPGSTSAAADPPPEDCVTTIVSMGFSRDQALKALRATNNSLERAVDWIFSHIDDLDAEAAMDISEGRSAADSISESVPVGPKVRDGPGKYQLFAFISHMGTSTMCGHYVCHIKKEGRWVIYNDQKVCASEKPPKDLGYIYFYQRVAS
Summary of the method: as §1

[6] = target: USP54 (UniProt Q70EL1)
Summary of the method: as §1

[7] = target: USP7 (UniProt Q93009)
Summary of the method: as §1

[8] = target: T5, USP8 (UniProt P40818)
T5 sequence (whole entry): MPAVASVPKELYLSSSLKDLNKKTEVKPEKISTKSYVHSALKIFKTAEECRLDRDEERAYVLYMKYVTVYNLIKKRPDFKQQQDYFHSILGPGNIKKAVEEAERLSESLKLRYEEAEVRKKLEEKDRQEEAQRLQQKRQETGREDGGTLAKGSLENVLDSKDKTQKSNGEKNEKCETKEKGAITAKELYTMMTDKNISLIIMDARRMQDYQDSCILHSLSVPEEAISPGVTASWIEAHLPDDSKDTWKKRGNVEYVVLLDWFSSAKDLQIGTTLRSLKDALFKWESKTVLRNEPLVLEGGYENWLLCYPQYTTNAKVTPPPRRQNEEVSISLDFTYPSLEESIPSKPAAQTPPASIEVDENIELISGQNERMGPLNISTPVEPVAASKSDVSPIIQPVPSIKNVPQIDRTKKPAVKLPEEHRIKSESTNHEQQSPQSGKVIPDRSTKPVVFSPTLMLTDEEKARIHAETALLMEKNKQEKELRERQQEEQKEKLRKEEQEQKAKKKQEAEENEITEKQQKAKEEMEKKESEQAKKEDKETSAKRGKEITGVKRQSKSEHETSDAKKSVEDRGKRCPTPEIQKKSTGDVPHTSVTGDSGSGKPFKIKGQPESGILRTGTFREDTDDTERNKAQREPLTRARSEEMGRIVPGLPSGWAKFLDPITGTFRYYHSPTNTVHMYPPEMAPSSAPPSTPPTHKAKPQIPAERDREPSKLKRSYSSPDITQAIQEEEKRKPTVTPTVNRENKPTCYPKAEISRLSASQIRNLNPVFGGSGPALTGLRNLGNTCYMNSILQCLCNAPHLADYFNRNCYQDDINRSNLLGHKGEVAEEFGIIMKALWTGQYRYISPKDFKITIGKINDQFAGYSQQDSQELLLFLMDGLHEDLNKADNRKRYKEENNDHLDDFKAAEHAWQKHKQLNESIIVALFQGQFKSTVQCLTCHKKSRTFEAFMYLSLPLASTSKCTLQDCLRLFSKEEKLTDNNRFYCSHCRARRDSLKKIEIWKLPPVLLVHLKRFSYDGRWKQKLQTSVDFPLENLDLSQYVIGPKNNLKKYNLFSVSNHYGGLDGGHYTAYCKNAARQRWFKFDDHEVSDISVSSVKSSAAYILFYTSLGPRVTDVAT
Summary of the method: as §1

[9] = target: USP9X (UniProt Q93008)
Summary of the method: as §1

[10] = target: UniProt O00487
Summary of the method: as §1

Measured: log2 ratio of Biotin-Ahx-Ub-VS probe labelling

Chain of USP46 (P62068 whole entry): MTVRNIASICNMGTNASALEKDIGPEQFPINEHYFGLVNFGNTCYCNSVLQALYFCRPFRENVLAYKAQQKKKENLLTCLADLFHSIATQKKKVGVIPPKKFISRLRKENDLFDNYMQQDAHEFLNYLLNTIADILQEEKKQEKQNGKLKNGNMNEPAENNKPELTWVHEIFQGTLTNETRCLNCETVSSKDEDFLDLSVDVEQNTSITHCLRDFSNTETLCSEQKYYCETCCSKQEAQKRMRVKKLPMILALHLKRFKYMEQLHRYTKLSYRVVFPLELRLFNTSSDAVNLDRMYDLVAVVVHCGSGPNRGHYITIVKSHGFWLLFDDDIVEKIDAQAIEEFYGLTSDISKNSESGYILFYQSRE
Chain of USP7 (Q93009 whole entry, looked up): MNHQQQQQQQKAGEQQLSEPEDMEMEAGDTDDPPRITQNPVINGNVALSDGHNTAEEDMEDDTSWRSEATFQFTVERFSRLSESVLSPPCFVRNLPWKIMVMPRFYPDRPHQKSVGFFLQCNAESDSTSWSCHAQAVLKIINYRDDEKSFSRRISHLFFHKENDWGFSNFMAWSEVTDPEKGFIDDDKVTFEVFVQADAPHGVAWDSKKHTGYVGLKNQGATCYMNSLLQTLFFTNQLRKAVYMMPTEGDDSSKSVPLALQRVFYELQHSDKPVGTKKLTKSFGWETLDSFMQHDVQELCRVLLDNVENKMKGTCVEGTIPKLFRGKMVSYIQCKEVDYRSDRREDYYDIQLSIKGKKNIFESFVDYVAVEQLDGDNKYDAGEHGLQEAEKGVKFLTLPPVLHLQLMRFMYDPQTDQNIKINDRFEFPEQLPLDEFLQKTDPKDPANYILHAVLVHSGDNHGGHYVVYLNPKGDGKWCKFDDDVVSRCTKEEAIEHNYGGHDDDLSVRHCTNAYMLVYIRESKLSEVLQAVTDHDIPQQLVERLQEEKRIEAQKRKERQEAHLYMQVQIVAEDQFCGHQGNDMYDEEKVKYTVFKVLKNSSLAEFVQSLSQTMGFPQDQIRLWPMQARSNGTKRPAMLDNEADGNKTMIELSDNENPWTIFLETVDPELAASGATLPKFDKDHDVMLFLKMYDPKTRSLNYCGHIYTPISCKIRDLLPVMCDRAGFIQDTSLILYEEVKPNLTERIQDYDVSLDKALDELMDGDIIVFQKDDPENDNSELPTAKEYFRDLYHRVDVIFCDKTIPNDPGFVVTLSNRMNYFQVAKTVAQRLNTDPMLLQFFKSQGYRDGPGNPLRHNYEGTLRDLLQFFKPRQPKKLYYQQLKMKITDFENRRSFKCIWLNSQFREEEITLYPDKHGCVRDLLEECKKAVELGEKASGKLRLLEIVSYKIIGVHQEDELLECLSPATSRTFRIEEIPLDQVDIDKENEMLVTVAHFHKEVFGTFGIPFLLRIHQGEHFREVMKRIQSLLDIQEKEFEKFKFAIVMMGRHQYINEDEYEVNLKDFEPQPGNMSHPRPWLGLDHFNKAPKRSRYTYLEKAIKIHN
Chain of UniProt O00487 (O00487 whole entry): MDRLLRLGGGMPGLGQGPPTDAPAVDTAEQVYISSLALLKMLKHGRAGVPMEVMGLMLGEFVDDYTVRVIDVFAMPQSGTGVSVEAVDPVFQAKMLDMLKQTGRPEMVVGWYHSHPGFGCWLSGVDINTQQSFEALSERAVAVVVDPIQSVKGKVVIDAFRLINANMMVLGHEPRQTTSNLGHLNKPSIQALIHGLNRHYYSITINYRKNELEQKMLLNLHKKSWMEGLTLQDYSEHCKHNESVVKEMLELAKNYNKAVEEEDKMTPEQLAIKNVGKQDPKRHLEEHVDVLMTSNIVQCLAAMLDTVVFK
Chain of USP9X (Q93008 whole entry): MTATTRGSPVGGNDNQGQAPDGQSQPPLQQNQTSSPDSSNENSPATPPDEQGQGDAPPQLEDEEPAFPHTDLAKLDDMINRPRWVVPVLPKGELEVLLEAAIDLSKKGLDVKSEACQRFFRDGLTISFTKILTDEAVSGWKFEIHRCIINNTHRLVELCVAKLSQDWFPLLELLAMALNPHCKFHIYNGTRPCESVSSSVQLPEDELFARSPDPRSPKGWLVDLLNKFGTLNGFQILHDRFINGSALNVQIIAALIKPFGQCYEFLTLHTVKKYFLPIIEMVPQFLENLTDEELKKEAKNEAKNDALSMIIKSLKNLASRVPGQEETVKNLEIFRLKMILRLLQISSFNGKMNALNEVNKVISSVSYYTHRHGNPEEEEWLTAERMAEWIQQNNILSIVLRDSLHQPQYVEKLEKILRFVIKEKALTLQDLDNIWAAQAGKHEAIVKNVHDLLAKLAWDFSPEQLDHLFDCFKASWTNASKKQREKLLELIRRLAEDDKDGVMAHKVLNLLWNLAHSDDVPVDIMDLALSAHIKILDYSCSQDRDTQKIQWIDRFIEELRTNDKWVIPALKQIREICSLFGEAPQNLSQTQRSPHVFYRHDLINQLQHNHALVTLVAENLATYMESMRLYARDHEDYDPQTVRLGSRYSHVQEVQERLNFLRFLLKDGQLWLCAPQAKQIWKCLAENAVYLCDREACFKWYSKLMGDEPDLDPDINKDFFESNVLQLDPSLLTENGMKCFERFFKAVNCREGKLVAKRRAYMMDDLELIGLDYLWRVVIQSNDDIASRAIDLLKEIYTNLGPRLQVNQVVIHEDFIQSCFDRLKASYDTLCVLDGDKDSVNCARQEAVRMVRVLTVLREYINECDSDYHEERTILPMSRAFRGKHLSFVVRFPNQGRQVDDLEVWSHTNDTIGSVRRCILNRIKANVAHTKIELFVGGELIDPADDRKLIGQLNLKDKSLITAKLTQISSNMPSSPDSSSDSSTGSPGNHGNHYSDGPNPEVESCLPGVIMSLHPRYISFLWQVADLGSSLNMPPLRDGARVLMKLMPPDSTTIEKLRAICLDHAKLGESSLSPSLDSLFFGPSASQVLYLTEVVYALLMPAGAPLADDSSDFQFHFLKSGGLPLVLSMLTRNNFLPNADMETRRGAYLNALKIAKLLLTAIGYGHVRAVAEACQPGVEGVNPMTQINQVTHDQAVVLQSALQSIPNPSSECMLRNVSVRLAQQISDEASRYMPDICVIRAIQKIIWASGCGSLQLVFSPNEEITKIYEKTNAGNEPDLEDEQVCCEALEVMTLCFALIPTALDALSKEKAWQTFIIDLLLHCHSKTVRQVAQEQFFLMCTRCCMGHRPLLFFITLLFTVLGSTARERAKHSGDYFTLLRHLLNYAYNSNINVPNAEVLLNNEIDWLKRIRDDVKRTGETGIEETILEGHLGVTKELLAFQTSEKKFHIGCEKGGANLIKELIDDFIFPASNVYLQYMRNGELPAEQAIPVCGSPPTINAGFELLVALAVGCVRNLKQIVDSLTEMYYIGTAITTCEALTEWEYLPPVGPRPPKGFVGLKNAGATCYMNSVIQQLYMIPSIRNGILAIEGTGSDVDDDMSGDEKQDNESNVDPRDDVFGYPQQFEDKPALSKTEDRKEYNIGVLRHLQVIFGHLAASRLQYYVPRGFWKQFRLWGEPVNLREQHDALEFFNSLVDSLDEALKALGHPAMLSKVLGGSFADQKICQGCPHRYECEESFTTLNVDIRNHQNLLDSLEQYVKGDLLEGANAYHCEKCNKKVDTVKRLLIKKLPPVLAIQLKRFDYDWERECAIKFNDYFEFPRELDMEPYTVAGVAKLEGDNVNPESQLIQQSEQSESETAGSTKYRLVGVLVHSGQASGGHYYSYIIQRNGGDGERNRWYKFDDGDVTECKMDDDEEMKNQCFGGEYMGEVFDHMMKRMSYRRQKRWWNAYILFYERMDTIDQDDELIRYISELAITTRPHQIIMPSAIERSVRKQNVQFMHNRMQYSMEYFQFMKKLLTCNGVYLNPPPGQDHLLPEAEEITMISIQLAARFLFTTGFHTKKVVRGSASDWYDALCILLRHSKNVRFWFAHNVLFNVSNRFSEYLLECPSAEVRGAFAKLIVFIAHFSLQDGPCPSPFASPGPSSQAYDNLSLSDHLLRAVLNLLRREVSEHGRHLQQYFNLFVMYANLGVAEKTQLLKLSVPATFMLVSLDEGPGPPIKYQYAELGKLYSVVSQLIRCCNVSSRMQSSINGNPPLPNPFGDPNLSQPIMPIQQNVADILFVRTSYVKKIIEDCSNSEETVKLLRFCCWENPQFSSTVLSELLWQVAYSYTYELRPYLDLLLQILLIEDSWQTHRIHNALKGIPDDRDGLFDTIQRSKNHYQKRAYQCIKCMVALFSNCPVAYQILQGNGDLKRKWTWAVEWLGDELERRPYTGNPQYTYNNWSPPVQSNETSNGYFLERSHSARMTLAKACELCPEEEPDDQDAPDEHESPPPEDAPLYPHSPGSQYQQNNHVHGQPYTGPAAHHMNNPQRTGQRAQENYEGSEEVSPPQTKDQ

O=C(CCl)NCc1cccc(N2CCCC2=O)c1
inactive: [1] -0.175 | [2] 0.179 | [3] 0.109 | [4] -0.0848 | [5] 0.238 | [6] 0.342 | [7] -0.0593 | [8] -0.147 | [9] -0.272 | [10] 0.135
